# Results taken from PubChem BioAssay (NCI).
# The panel holds about 83,000 compounds, 20% with a hit somewhere; the sample as a whole holds those more often.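 Treatment: one concentration, 48 hours, 96-well format. Scoring: percent growth, with anything below 10 considered active.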 Unmarked numbers belong to inactive results. Activity calls are given as the source filed them.
# Key:
# Experiment in all cases: NCI-60 one-dose screen, 48 h (100 = growth as untreated, 0 = no growth, -100 = all killed)
# Settings in all cases: 10 µM unless noted
# [1] = system: NCI-H23 lung
# [2] = system: NCI-H226 lung
# [3] = system: HOP-62 NSCLC
# [4] = system: NCI-H460 lung
# [5] = system: HOP-92 NSCLC
# [6] = system: A549/ATCC NSCLC
# [7] = system: 786-0 renal
# [8] = system: COLO 205 colon
# [9] = system: K-562 leukemia
# [10] = system: MALME-3M melanoma
# [11] = system: MDA-MB-231 breast
# [12] = system: RXF 393 renal
# [13] = system: SF-268 CNS
# [14] = system: SF-295 CNS
# [15] = system: SF-539 CNS
# [16] = system: UACC-257 melanoma
# [17] = system: NCI-H522 lung
# [18] = system: DU-145 prostate
# [19] = system: M14 melanoma
# [20] = system: NCI-H322M lung
SMILES,growth [1],growth [2],growth [3],growth [4],growth [5],growth [6],growth [7],growth [8],growth [9],growth [10],growth [11],growth [12],growth [13],growth [14],growth [15],growth [16],growth [17],growth [18],growth [19],growth [20] [%]
Cc1ccccc1NC(=O)Cc1csc2[n+]1C(=O)/C(=C/c1ccc([N+](=O)[O-])cc1)S2,93.1%,91.1%,86.7%,104%,79.5%,99.8%,93.5%,105%,88.3%,99.3%,97.7%,111%,95.9%,99.7%,104%,104%,,,,
OC(c1cc2ccc(C(F)(F)F)cc2c2cc(C(F)(F)F)ccc12)C1CCCCN1 (stereo not drawn),-95.8% (active),-71.4% (active),-100% (active),-100% (active),,-97% (active),-85% (active),-100% (active),-95% (active),-72.6% (active),-79.1% (active),-79.6% (active),-81.7% (active),-96% (active),-88.1% (active),-86.4% (active),-87.7% (active),-99.3% (active),-85.2% (active),
Nc1ccc(-c2ccc(N)c(S(=O)(=O)O)c2)cc1S(=O)(=O)O,112%,119%,101%,,74.4%,117%,106%,114%,118%,107%,110%,,103%,115%,106%,134%,125%,109%,104%,
CC(CSc1n[nH]c(=S)s1)c1ccccc1 (stereo not drawn),106%,,108%,114%,101%,103%,111%,105%,103%,110%,103%,118%,109%,106%,119%,112%,79.3%,117%,,118
Nc1nc(-c2ccccc2)nc(N)c1N=O,97.3%,90.4%,,23.8%,65.3%,66%,83.6%,,31.7%,91.3%,93.8%,63.9%,77.2%,108%,77.5%,54.4%,-7.61% (active),88.8%,67.3%,
CC(C)c1ccc(C(=O)OC2CCCC2)cc1,100%,,93.1%,105%,80.2%,117%,107%,103%,120%,101%,103%,118%,95.1%,106%,108%,125%,103%,106%,93.9%,99.2
Cc1nc(Sc2nc3ccc([N+](=O)[O-])cc3s2)sc1C,-3.96% (active),,72.2%,11.7%,1.28% (active),55.9%,19.6%,27.1%,3.13% (active),-14.3% (active),-15.6% (active),-2.1% (active),18.7%,82.1%,,36.8%,-48.1% (active),31.1%,11.5%,89.2
CC1C(c2ccccc2)OCCN1C(=S)Nc1ccc(S(=O)(=O)N2CCCCC2)cc1 (stereo not drawn),98.6%,,109%,104%,78.2%,102%,109%,108%,109%,96.5%,86%,95.5%,109%,99.2%,,91.5%,-34.1% (active),104%,94.5%,108
O=C1c2ccccc2Cc2cccc(Cl)c21,95.5%,94.6%,98.8%,,110%,91.7%,89.1%,,91.5%,94.2%,95.4%,89.7%,93%,90.9%,98.1%,104%,85.8%,,111%,
CCOC(=O)C1=NN(c2ccccc2)C(=O)/C1=C\N1C(=O)/C(=C/c2cccc(O)c2)SC1=S,87.8%,103%,84%,,73.6%,79.3%,98.8%,114%,100%,,87.6%,101%,91.7%,104%,107%,98.3%,82.3%,96.8%,89.6%,
CCc1oc2ccccc2c1C(=O)c1cc(Br)c(O)c(Br)c1,52.9%,84%,81.8%,86.9%,0.0238% (active),66.5%,68.2%,,,94.8%,58.9%,51.6%,75.4%,52.8%,65.5%,66.2%,,,49.7%,
CCN(CC)CC(O)CNc1ccc(NCC2CO2)c2c1C(=O)c1ccccc1C2=O (stereo not drawn),-43% (active),0.0591% (active),-34.9% (active),-43.9% (active),,7.32% (active),-21.7% (active),-40.8% (active),-25.6% (active),-44.4% (active),-2.98% (active),4.29% (active),-7.61% (active),20.4%,-39.4% (active),-2.17% (active),-74.1% (active),-19.1% (active),-63.1% (active),
O=C1C=CC(=O)N1c1ccccc1,98.2%,87.7%,92%,110%,,102%,94.5%,,52.6%,101%,78.6%,88.7%,112%,,100%,96.9%,-51.8% (active),109%,,
C=C(C(N)=O)C(N)C(=O)O (stereo not drawn),110%,112%,110%,108%,,107%,92.8%,,100%,98%,108%,111%,106%,112%,110%,112%,100%,99.9%,90.7%,
O=C(c1ccccc1)C(Br)[N+](=O)[O-] (stereo not drawn),99.8%,101%,73.6%,,103%,69.6%,106%,86.8%,25.8%,54.4%,93.2%,117%,102%,101%,,79%,,105%,84.3%,
CC(C)=CCCC(C)C1=C(O)C(=O)C(C)=CC1=O (stereo not drawn),97%,94.8%,125%,,,110%,93.2%,50.3%,-45.3% (active),69.3%,40.5%,58.5%,93.7%,120%,96.3%,120%,-55.5% (active),99.6%,107%,
Oc1c(C(Nc2ccccc2)c2ccccc2)ccc2cccnc12 (stereo not drawn),51%,33.2%,24.1%,20.7%,19.9%,37.3%,39.3%,16.8%,32.1%,87.6%,,74.9%,33.4%,6.25% (active),27.2%,64.3%,,57.8%,45.8%,
c1ccc(-c2cccc(-c3ccccn3)n2)nc1,21.3%,,7.3% (active),3.53% (active),42.4%,9.52% (active),16.2%,4.26% (active),4.95% (active),3.68% (active),44.1%,26.2%,19.9%,19.5%,5.87% (active),-4.86% (active),18.3%,17.8%,-17.8% (active),26.9
